Compounds with a hit are over-represented: about 12% of the library has one in this group of screens.
L major viab: reduces viability of Leishmania major promastigotes. resazurin fluorescence viability. inhibition, % at 10 µM. hit rate 9% among 200,000; in the data active = inhibition above about 50%;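 note: promastigotes grown with compound for 44 hours at 28 °C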
CHOP inhibitor: CHOP inhibition in unfolded protein response; CHO-K1 CHOP-promoter luciferase, tunicamycin-induced, 15-18 h; inhibition, % at 10 µM; hit rate 3.8% among 220,000; AID 2732;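 active = compounds that reduced the stress-induced luciferase reporter signal by more than about 70% of percent inhibition, limit read from the data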;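 note: 0% = tunicamycin plus vehicle and 100% = wells without tunicamycin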
Arbovirus anti: arbovirus infection inhibition | inhibition, % at 10 µM | hit rate 0.37% among 200,000 | arbovirus infection cell-based antiviral screen; in the data active = inhibition above about 30%
WT yeast gro inh: growth inhibition of WT yeast, mitochondrial fusion screen | inhibition, % at 10 µM | mitochondrial fusion phenotypic screen, WT strain | hit rate 2.1% among 190,000; in the data active = inhibition above about 58%; tested in S. cerevisiae
CHOP inh conf: confirmation of CHOP induction inhibitors. shares compounds with CHOP inhibitor. CHO-CHOP promoter luciferase reporter, tunicamycin-induced, luminescence. inhibition, % at 10 µM. hit rate 45% among 2,100;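 active = mean of three repeat readings of reporter signal inhibition above a set limit, cut at about 70% in these data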;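 note: 0% = tunicamycin plus vehicle and 100% = wells lacking tunicamycin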
Starred values were filed as active, the others as inactive; . = not tested or not shown.

SMILES	L major viab	CHOP inhibitor	Arbovirus anti	WT yeast gro inh	CHOP inh conf
CCOc1ccc(S(=O)(=O)Nc2ccc(C(=O)N/N=C/c3c(C)nn(-c4ccccc4)c3N3CCCC3)cc2)cc1	1	13	4	10	.
O=C(O)c1ccc(OCC(F)(F)F)nc1	.	16	.	.	.
CC(=O)c1c(C)[nH]c(C(=O)CN2C(=O)NC(C)(c3ccc(C)cc3)C2=O)c1C (centres undefined)	2	28	3	-3	.
CCOc1ccc(/C=N/N(C)c2ccccc2)cc1OC	6	100*	-2	19	3
O=C(Nc1cccc(O)c1)C(Cc1ccccc1)N1C(=O)c2cccc3cccc(c23)C1=O (centres undefined)	4	109*	-3	4	25
CCOc1ccc(/C=C/C2=Cc3c(sc(NC(=O)CSc4n[nH]c(N)n4)c3C#N)C(C)(C)C2)cc1	100*	109*	3	11	116*
O=C1C=CC(=O)N1CCCCCCN1C(=O)C=CC1=O	-4	107*	-5	92*	116*
Cc1c(C(=O)Nc2ccc3oc(-c4cccnc4)nc3c2)oc2ccccc12	0	100*	-2	-12	-5
COc1ccccc1CNC(=O)CSc1nnc2ccc(-c3cccnc3)nn12	4	4	3	-9	.
COc1ccc2c(c1)c1ccccc1n2C	-6	61	-3	6	.
CN(C)NC1=CC(=[N+]2CCCC2)CC(C)(C)C1	4	-19	7	-13	.
N=C1SCC(=O)N1c1nc(-c2ccccc2)cs1	-8	-39	7	-6	.
FC(F)(F)c1cccc(CN2CCC(c3cc(-c4cccs4)n[nH]3)CC2)c1	13	104*	-35	21	94*
O=C(Cn1nc2n(c1=O)-c1ccccc1SC2)N/N=C/c1cccnc1	.	13	.	.	.
COc1cc(N=c2ssnc2Cl)cc(OC)c1	6	106*	-4	10	20
O=C1C(Nc2ccccc2)=C/C(=N/S(=O)(=O)c2cccs2)c2ccccc21	101*	108*	-45	99*	112*
Nc1sc(-c2ccccc2)cc1-c1n[nH]c(=S)n1C1CCCCC1	.	-20	.	.	.
O=C1N(c2ccccc2)C[C@@H]2C[C@@H](c3cccs3)N3CCC[C@@]123	20	98*	-25	1	91*
CCOC(=O)c1c(NC(=O)C2C3CCC(O3)C2C(=O)O)sc2c1CCCC2 (centres undefined)	-4	10	0	-9	.
COc1ccccc1NC(=O)COc1ccc(C(F)(F)F)cc1[N+](=O)[O-]	-7	.	.	.	.
Cc1ccccc1Nc1nc(N)nc(CSc2nc3ccccc3s2)n1	28	3	8	47	.
COc1ccc2c(c1[N+](=O)[O-])CCC/C2=N/OC(=O)c1cccc2ccccc12	-4	54	9	4	.
O=S(=O)(Nc1ccc(-c2csc(-c3ccccc3)n2)cc1)c1ccccc1	-2	100*	-35	91*	24
CCn1c(=O)c(C(=O)NNS(=O)(=O)c2ccc(Br)cc2)c(O)c2ccccc21	-3	105*	-5	20	68
CC1=NNC(=O)/C1=C\c1cn(-c2ccccc2)nc1-c1ccc(F)cc1	100*	106*	-30	90*	119*
SMILES	L major viab	CHOP inhibitor	Arbovirus anti	WT yeast gro inh	CHOP inh conf
Cc1ccc(C2CCN(C(=S)NC(C)(C)C)C2)cc1 (centres undefined)	3	-11	1	37	.
Cc1ccc(NC(=O)c2cc(N3C(=O)C=CC3=O)ccc2N2CCOCC2)cc1Cl	26	100*	14	66*	-19
NC(=O)c1ccc(C(F)(F)F)n(Cc2c(Cl)cccc2Cl)c1=O	2	102*	2	4	112*
COc1ccc(OC)c(NC(=O)CN(C)S(=O)(=O)c2ccc(Cl)cc2)c1	2	6	2	-14	.
CCOC(=O)c1ccc(-c2ccc(/C=C(\C#N)C(=O)NCc3cccs3)o2)cc1	6	105*	-6	9	14
Cc1oc(-c2cc(Cl)cc(Cl)c2)cc1C(=O)NCCc1ccccc1	-6	41	-12	52	.
FC(F)Oc1ccc(NC(=S)NCC2COc3ccccc3O2)cc1 (centres undefined)	-2	51	9	12	.
C(=N\n1cnnc1)/c1ccc(OCc2ccccc2)cc1	2	7	-13	37	.
O=C(Nc1nnc(-c2ccc(Cl)cc2)o1)c1nc2ccccc2s1	-2	104*	-21	50	-7
Cc1ccc(C(=O)N2C(=S)C(c3ccc(F)cc3)=NC23CCN(C)CC3)cc1	-2	98*	1	1	16
O=[N+]([O-])c1ccccc1S(=O)(=O)N1CCN(CC2CC=CCC2)CC1 (centres undefined)	-4	9	0	-6	.
Cc1cc(NC(=O)CN2C(=O)/C(=C/c3cccc(Br)c3)SC2=S)no1	-6	25	12	5	.
COc1ccc(CNC(=O)COC(=O)/C=C/c2cccs2)cc1	-7	2	7	-1	.
CCCCCCCOC(=O)c1nc(Cl)c(Cl)c(N)c1Cl	2	99*	-5	85*	55
CCOC(=O)C(C)Sc1ncc(-c2ccc(Cl)cc2)cn1 (centres undefined)	-10	21	0	39	.
Cc1ccc(Cl)c(NC(=O)COC(=O)c2ccccc2C(=O)c2ccc(Cl)c([N+](=O)[O-])c2)c1Cl	29	37	-40	19	.
CCc1ccc(S(=O)(=O)NC(=S)Nc2ccccc2)cc1	-1	2	1	16	.
CCOc1cc(S(=O)(=O)NCc2ccccn2)ccc1Cl	-2	8	-1	2	.
Cc1cccc(NC(=O)c2cc([N+](=O)[O-])ccc2Cl)c1O	10	-16	11	5	.
C/C(=N\NC(=O)C(N)=O)c1cccc(C(F)(F)F)c1	3	17	9	6	.
Cc1cc(C)c(NC(=O)CSc2nc3ccc(NC(=O)CSc4nnnn4Cc4ccccc4)cc3s2)c(C)c1	21	.	.	.	.
COc1ccccc1NC(=O)c1c(Nc2ccccc2F)sc(C(=O)Nc2cccc(Cl)c2)c1N	-13	108*	4	23	63
CC1=CC(=O)C=C(C)C1=NOC(=O)/C=C\c1ccccc1	53*	101*	2	-3	-90
Cc1ccccc1NC1=CC(=O)CC(C)(C)C1	-5	-12	-3	-11	.
O=S(=O)(Nc1cccc(-c2cn3cccnc3n2)c1)c1ccc(-c2ccccc2)cc1	1	-2	-10	13	.
O=Cc1cccn1-c1ccc(O)cc1	-10	20	-1	-14	.
COC(=O)c1cc(-c2cccs2)[nH]n1	-4	7	-2	-20	.
COc1ccccc1C1(CC(=O)N2CCCCC2)CCOC(C(C)C)C1 (centres undefined)	8	-5	5	-2	.
COc1ccc(N=CC2=C(O)c3ccccc3C2=O)c(OC)c1	7	100*	-21	21	133*
Cc1ccc(Sc2ccc(/C=C3/C(=O)NN(c4ccccc4)C3=O)o2)cc1	.	98*	.	.	36
